# Reference: publication PMC4336329 (PLoS ONE, 2015)
# Screen size: about 310,000 compounds; about 14,000 (4.5%) showed an effect of 50% or more. Effects have a minus sign here. The full list was thinned out, with strong results kept by preference.
# Target: human ether-à-go-go-related gene (hERG) potassium channel (human, UniProt Q12809)
# Test: primary screen, population patch clamp on CHO cells stably expressing hERG; higher = less effect of the substance
# 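Also: peak tail current of the secondary pulse compared with the same well before compound.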
# human ether-à-go-go-related gene (hERG) potassium channel, sequence (Q12809 whole entry, looked up): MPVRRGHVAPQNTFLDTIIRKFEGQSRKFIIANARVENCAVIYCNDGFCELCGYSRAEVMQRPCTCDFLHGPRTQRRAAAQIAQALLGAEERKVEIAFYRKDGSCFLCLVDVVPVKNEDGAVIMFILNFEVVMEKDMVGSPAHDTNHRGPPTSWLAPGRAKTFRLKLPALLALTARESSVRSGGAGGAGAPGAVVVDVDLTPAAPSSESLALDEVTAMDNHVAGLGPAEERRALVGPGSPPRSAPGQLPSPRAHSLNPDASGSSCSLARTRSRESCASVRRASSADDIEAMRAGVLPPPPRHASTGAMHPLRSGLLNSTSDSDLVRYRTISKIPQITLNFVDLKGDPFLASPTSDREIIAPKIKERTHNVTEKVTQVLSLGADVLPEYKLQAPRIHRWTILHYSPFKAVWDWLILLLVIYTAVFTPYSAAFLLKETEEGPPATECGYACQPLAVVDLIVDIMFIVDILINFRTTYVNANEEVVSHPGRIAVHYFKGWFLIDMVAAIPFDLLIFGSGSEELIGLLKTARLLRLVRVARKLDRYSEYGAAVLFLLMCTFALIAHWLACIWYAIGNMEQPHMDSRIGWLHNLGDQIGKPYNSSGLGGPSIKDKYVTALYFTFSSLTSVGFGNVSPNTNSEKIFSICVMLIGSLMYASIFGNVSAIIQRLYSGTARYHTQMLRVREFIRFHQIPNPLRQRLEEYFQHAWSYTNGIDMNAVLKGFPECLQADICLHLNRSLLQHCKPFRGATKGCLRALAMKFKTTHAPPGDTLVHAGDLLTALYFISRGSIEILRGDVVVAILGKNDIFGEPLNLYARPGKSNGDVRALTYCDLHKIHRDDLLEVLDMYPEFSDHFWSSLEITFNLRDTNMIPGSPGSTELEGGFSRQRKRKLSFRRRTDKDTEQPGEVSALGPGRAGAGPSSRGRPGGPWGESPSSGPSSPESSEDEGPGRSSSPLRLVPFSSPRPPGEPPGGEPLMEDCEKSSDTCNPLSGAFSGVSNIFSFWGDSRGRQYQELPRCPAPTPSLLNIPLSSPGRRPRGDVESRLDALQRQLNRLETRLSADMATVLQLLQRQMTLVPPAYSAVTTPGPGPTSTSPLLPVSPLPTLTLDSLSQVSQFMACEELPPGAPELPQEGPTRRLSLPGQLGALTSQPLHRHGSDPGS
row,Compound,"hERG current change (%, negative = inhibition) at 10uM [%]"
1,O=C(NCCCc1nc2ccccc2[nH]1)c1cccs1,-5.12
2,CC1(C)CC(=O)C=C(NCCN2CCNCC2)C1,-2.18
3,CCOc1cc(N2CCOCC2)c(OCC)cc1NC(=O)CN1C(=O)NC2(CCc3ccccc32)C1=O (stereo not shown),-44.5
4,COc1ccccc1OCc1cc(C(=O)NCc2ccc(N3CCCC3=O)cc2)no1,13.4
5,O=C1c2ccccc2C(=O)N1CCCCSc1nnc2c(Cl)cc(Cl)cn12,-80.2
6,CSc1ccc(/C=N/N2CCN(Cc3ccc(Cl)cc3)CC2)cc1,8.01
7,COc1ccc(CN2CCN(Cc3ccccc3F)CC2)c(OC)c1.O=C(O)C(=O)O,-68.5
8,COCCNC(=S)N/N=C(\C)CCc1ccc2c(c1)OCO2,-11.6
9,Cc1cc(NC(=O)CCN2C(=O)C3C4C=CC(C4)C3C2=O)c2ccccc2n1 (stereo not shown),7.51
10,CCCCOc1ccc(NS(=O)(=O)c2ccc(-n3cnnn3)cc2)cc1,-3.42
11,O=S(=O)(c1ccc(NC2CCCCC2)cc1)N1CCOCC1,-23.7
12,C=CCn1cc(C(=O)NCc2cccnc2)c(=O)c2cc(S(=O)(=O)N(CC)CC)ccc21,-74.4
13,O=C(Nc1ccc(Cl)cn1)C1CCN(c2ncnc3c2nc2n3CCCCC2)CC1,-38.8
14,CSc1sc(C(=O)N2CCc3ccccc32)cc1S(=O)(=O)C(C)C,14.2
15,CCOc1ccc2nc(N3CCOCC3)nc(C)c2c1,3.2
16,COc1ccc(-n2ncc3c2CC(C)(C)CC3NC(=O)c2ocnc2C)cc1 (stereo not shown),-53.5
17,CCCS(=O)(=O)N1CCCC(C(=O)NCCN(C)Cc2ccccc2)C1 (stereo not shown),-8.41
18,O=C(c1ccco1)N1CCN(C(c2ccc(Cl)cc2)c2nnnn2CC2CCCO2)CC1 (stereo not shown),-22.1
19,COc1ccc(CNc2ncc(-c3cccc([N+](=O)[O-])c3)n2C)c(OC)c1OC.O=C(O)C(=O)O,-47.5
20,Cn1c(=O)n(C)c2cc([N+](=O)[O-])c(N3CCN(C(=O)c4cccc(F)c4)CC3)cc21,-32.7
21,O=C(O)C(=O)O.O=S(=O)(c1cccc(C(F)(F)F)c1)N(CCCN1CCOCC1)Cc1cccs1,-51
22,Cc1c(C(=O)N2CCC3(CC2)CC(=O)c2ccccc2O3)cccc1[N+](=O)[O-],-83.2
23,CC1Sc2n(c3ccccc3[n+]2C)N=C1c1ccccc1.[Br-] (stereo not shown),-49.6
24,Cc1ccc(O)c(-c2cc3ccccc3[nH]2)c1,-15.8
25,CCCCC1OC23CCCCC2C(C#N)(C(=N)O3)C1(C#N)C#N (stereo not shown),4.17
26,CN1CCN(C(=O)Nc2ccc([N+](=O)[O-])cc2)CC1,-23.8
27,COc1ccc(-c2nc(CSCC(=O)N3CCN(C)CC3)c(C)o2)cc1OC,11.7
28,O=C(CSc1nc2ccccc2n1-c1ccccc1)Nc1ncc(Cl)cc1Cl,12.1

row,Compound,"hERG current change (%, negative = inhibition) at 10uM [%]"
1,CC(C(=O)N(C)C1CCCCC1)N1CCC(C(N)=O)CC1 (stereo not shown),25
2,CCCC(=O)Nc1nnc(SCC(=O)N2C(C)CCCC2C)s1 (stereo not shown),-50.1
3,CCOc1cc(/C=N/O)cc(Br)c1OCC(=O)NCc1ccccc1,1.7
4,O=C(CSc1ncccc1-c1nc2ccccc2[nH]1)N1CCCCC1,-16.3
5,Cc1nn(C)cc1C1C(C#N)=C(N)N(c2ccc(F)c([N+](=O)[O-])c2)C2=C1C(=O)CCC2 (stereo not shown),11
6,CN(CC(=O)N1CCCCCC1)S(=O)(=O)c1ccc(Br)s1,-9.92
7,O=C1N=C(N2CCCC2C(=O)O)S/C1=C\c1ccco1 (stereo not shown),35
8,CCOC(=O)N1CCC(NC(=O)C2CCCN(C(=O)N3CCOc4ccccc43)C2)CC1 (stereo not shown),3.21
9,CC1CN(C(=O)c2cccc(COc3ccccc3Cl)c2)CC(C)O1 (stereo not shown),-49.3
10,C=CCNC(=S)N1CCN(Cc2ccccc2)CC1.O=C(O)C(=O)O,6.48
11,CCOc1ccccc1NC(=O)CCNS(=O)(=O)c1ccccc1,17.6
12,CCCC(=O)Nc1cccc(NC(=O)c2ccc3c(c2)OCCO3)c1,5.87
13,C[C@H]1CCC(=O)N([C@H](CSc2ccc(Br)cc2)Cc2ccccc2)CC1,7.31
14,COc1ccc(C(CCNCc2ccccc2F)c2ccc(F)cc2)cc1 (stereo not shown),-75.5
15,COc1ccccc1P(=O)(c1ccccc1)c1ccccc1,15.1
16,COc1ccc(NC2SC(=O)N(C)C2=O)cc1 (stereo not shown),1.36
17,CN1CCN(c2ccc(S(=O)(=O)N3CCCCC3)cc2NC(=O)CSCc2ccccc2)CC1,-20.5
18,O=C(Nc1cccc(C(F)(F)F)c1)C1CCCN1S(=O)(=O)c1cccc2cccnc12 (stereo not shown),-12.4
19,N#C/C(=C\c1ccc([N+](=O)[O-])cc1)C(=O)NCCCn1ccnc1,-59.5
20,CCCc1ccc2oc(C(=O)N(C)Cc3nccs3)c(C)c2c1,-48.3
21,O=C(CN1C(=O)c2cccc3cccc1c23)N1CCN(c2ccc(F)cc2)CC1,9.69
22,O=C(COc1ccc2ccccc2c1)NCCNC(=O)COc1ccc2ccccc2c1,17.2
23,CCN1CCCC1CNC(=O)Cn1cnc2sc(C)c(S(=O)(=O)N3CCC(C)CC3)c2c1=O (stereo not shown),-14.5
24,O=C(NCC1CCN(S(=O)(=O)c2ccccc2)CC1)Nc1ccc(F)cc1F,-4.47
25,CC1(C)CC(=O)C(C=NCC2CCN(C(=S)Nc3cccc(Cl)c3)CC2)=C(O)C1,-62.4
26,CCC(C)CCN1C(Nc2ccccc2)=NC[C@@H]1C (stereo partly shown),-4.88
27,O=C(N/C(=C/C=C/c1ccccc1)C(=O)N1CCCCC1)c1ccc([N+](=O)[O-])cc1,-72.8
